# Results as given in PubChem BioAssay (NCI).
# The panel holds about 83,000 compounds, 20% with a hit somewhere; the sample as a whole holds those more often.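 For each line, cells grew in 96-well plates with the test compound present at a single concentration for 48 hours.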 Values without a mark were called inactive. Calls of active or inactive are those of the source. Rule for the calls: active = growth percent below 10; inactive = the rest.
# Legend:
# Assay in all cases: NCI-60 one-dose screen, 48 h (100 = growth as untreated, 0 = no growth, -100 = all killed)
# Conditions in all cases: 10 µM unless noted
# NCI-H23 lung = system: NCI-H23 lung
# NCI-H226 lung = system: NCI-H226 lung
# NCI-H322M lung = system: NCI-H322M lung
# HOP-62 NSCLC = system: HOP-62 NSCLC
# NCI-H460 lung = system: NCI-H460 lung
# HOP-92 NSCLC = system: HOP-92 NSCLC
# NCI-H522 lung = system: NCI-H522 lung
# A549/ATCC NSCLC = system: A549/ATCC NSCLC
# 786-0 renal = system: 786-0 renal
# COLO 205 colon = system: COLO 205 colon
# DU-145 prostate = system: DU-145 prostate
# K-562 leukemia = system: K-562 leukemia
# MALME-3M melanoma = system: MALME-3M melanoma
# MDA-MB-231 breast = system: MDA-MB-231 breast
# RXF 393 renal = system: RXF 393 renal
# SF-268 CNS = system: SF-268 CNS
# SF-295 CNS = system: SF-295 CNS
# SF-539 CNS = system: SF-539 CNS
# UACC-257 melanoma = system: UACC-257 melanoma
# M14 melanoma = system: M14 melanoma
SMILES,growth (NCI-H23 lung),growth (NCI-H226 lung),growth (NCI-H322M lung),growth (HOP-62 NSCLC),growth (NCI-H460 lung),growth (HOP-92 NSCLC),growth (NCI-H522 lung),growth (A549/ATCC NSCLC),growth (786-0 renal),growth (COLO 205 colon),growth (DU-145 prostate),growth (K-562 leukemia),growth (MALME-3M melanoma),growth (MDA-MB-231 breast),growth (RXF 393 renal),growth (SF-268 CNS),growth (SF-295 CNS),growth (SF-539 CNS),growth (UACC-257 melanoma),growth (M14 melanoma)
C=C1C(=O)O[C@H]2[C@H]1CC/C(COC(=O)CCC(=O)NCCOCCOCC(=O)Nc1ccc(OC)c(C(N)=O)c1O)=C\CC[C@@]1(C)O[C@@H]21,101%,55.5%,101%,90.3%,79.3%,68.6%,26.5%,91.4%,91.8%,63.7%,101%,86.2%,92.7%,95.2%,67.9%,95.2%,97.3%,88.8%,77.6%,93.3%
Cc1ccc(C(C)C)cc1C(=O)C[n+]1ccccc1,113%,105%,96.8%,91.6%,109%,100%,81.7%,101%,96.4%,112%,107%,105%,95.9%,112%,121%,98.8%,93.5%,97.1%,115%,95.6%
Cc1cc(N2CCCC2)nc(N(CCCNc2ccnc3cc(Cl)ccc23)Cc2ccccn2)n1,59%,79.8%,57.1%,55.6%,35.6%,17.4%,47.3%,62%,53.3%,39.1%,62.7%,11.3%,39.4%,45.2%,25.8%,62.5%,66%,9.89% (active),49.4%,-15.9% (active)
O=C(/C=C/c1sc(Cl)nc1Cl)c1ccc(Br)cc1,85.8%,81.6%,100%,97.3%,103%,90.2%,86.6%,96.1%,92.2%,78.8%,98.6%,9.52% (active),83.6%,90.4%,85.5%,94.1%,95.9%,71.1%,98.3%,67.8%
Cc1ccc(-c2nn(C)c(=O)c3noc(-c4ccc(C)cc4)c23)cc1,43.1%,58%,56.4%,28.1%,22.7%,14.2%,9.02% (active),46.2%,29%,12.5%,35.3%,17%,73.9%,58.3%,13.6%,55.1%,41.2%,-4.12% (active),62.8%,21.6%
Cc1nc(/N=C(\N)NC(=O)Nc2cccc(Cl)c2)sc1C,73.2%,90.2%,92%,71%,66%,89.5%,38.9%,70.1%,97.8%,67.3%,90%,17%,62%,87.9%,87.8%,89.5%,77.2%,78.3%,71.7%,50.5%
Cc1ccc(-c2nc3c(c(-c4ccccc4)nn3-c3ccccc3)c(-c3ccc(O)cc3)c2C#N)cc1,67.5%,80%,88.5%,40%,27.4%,74.5%,69.4%,52.3%,18.6%,70.4%,60.5%,22.3%,75.1%,45.9%,-10.4% (active),60.2%,-20.9% (active),15.2%,93.9%,60.3%
Cc1[nH]c(C(=O)Nc2ccc(C(=O)NCCN)cc2OC(C)C)c(Cl)c1Cl,79.5%,93.5%,53.3%,59.9%,-55.2% (active),29.7%,-6.73% (active),47.3%,44%,-45.7% (active),33.8%,-19.3% (active),63.3%,-27% (active),83.5%,68.1%,89.7%,-22.3% (active),105%,-31.1% (active)
